HCV inh: inhibitors of hepatitis C virus infection. actives 3.4% (n = 340,000). Potency, µM (series often up to 41.8 µM), for inactives: at the highest dose activity change, negative = inhibition, actives largely listed as inhibitors. Huh7.5.1 HCVcc-Cre infection, luciferase reporter, 44 h; active = well fitted inhibition curve with a large enough effect; inconclusive = small, poorly fitted or top-dose-only effect, or another doubt; inactive = no such curve, though single readings can be large or run the other way; also: potency is read from the fitted curve at half-maximal effect
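Reporter virus HCVcc-Cre (~0.5 moi) infects cells exposed to compound; seeding density 1,000 cells/well with 4 h settling beforehand. Luminescence, 15 sec read, taken 44 h post-infection following a 15 min RT substrate incubation.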
FMDV inh: foot and mouth disease virus antiviral activity | AID 1159524 | actives 1.2% (n = 410,000) | FMDV antiviral cell-based qHTS | Potency, µM (series often up to 57.9 µM), for the others: top-dose activity change, negative = inhibition, hits mostly inhibitors; calls by dose curve; tested in HEK293T cells; also: read-out not given here; potency is read from the fitted curve at half-maximal effect; nearly all actives have a fitted effect of over 45% in size
LASV entry inh: Lassa virus entry inhibition. actives 1.2% (n = 300,000). AID 540256. Lassa virus pseudotype entry inhibition, cell reporter. Potency, µM (top dose mostly 37.9 µM), inactives show at the top dose activity change, negative = inhibition, hits mostly inhibitors; calls by dose curve; tested in HEK293 cells; also: potency is read from the fitted curve at half-maximal effect; nearly all actives have a fitted effect of over 50% in size
HCMV antiviral: blocks human cytomegalovirus replication; actives 4.5% (n = 410,000); activity change, negative = inhibition, % at 57.5 µM; HFF cells, HCMV-luciferase reporter, 72 h; hits give low values; in the data active = activity change below about -60%; inconclusive = no clear call, values can overlap the other calls; inactive = above about -39%
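Luciferase read-out from HCMV-luciferase-infected HFFs (MOI 1 PFU/cell) 72 h post infection at 37C; compounds added after 16 h cell attachment; activity normalized between buffer-only basal and Salinomycin (10uM) inhibitor controls.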
Marburg entry inh: Marburg virus entry inhibition; Potency, µM (titrated, usually from 37.8 µM), inactives show at the highest dose activity change, negative = inhibition, most hits filed as inhibitors; actives 1.8% (n = 300,000); Marburg virus pseudotyped entry inhibition, cell reporter; calls by dose curve; tested in HEK293 cells; also: potency is read from the fitted curve at half-maximal effect
The depositor's hits bear a star; ? = inconclusive; / = no result shown; [ ] = remark or other dose. Compounds with a hit are over-represented: about 7.9% of the library has one in this group of screens. % is scaled to controls: 0 for no effect and ±100 for the full control effect.

SMILES	HCV inh	FMDV inh	LASV entry inh	HCMV antiviral	Marburg entry inh
Cc1ccc(OCc2ccc(C(=O)NCc3cccnc3)cc2)cc1C	?	-16%	7.9µM*	-72*	8.9µM*
O=C(NCCc1nnc2n1CCN(Cc1ccc(F)cc1)CC2)c1ccco1	/	-7%	/	/	/
O=C(c1cnn2c1NC(c1ccc(Br)cc1)CC2C(F)(F)F)N1CCN2CCCC2C1 (stereo not given)	?	1%	?	-32	?
COc1ccc(N2C(=O)C3C(C2=O)C(C(=O)c2ccc(Cl)cc2)N2CCCC32)cc1 (stereo not given)	5%	?	8%	-60*	?
CC(C)(CO)Nc1nc(Nc2ccccc2)nc(Nc2ccccc2)n1	10µM*	-23%	0%	-11	-17%
Cn1c(CSc2ccccc2)c(C#N)c2ccccc21	-7%	36%	?	18	15%
CC1=C(C(=O)OCc2ccc3c(c2)OCO3)C(c2ccccc2)NC(=O)N1 (stereo not given)	?	/	?	-92*	?
Cc1ccc(NC(=O)c2c(C)oc3ccc(O)c(CN(C)Cc4ccccc4)c23)c(C)c1	/	-23%	?	-67*	?
COCCOc1cc(NC(=O)c2cccc(OC)c2)c(Cl)cc1Cl	?	-5%	-7%	-18	-19%[46.1 µM]
CCS(=O)(=O)Nc1ccc(C2=NN(C(=O)c3ccco3)C(c3cccc(F)c3)C2)cc1 (stereo not given)	?	-4%	/	17	/
COc1ccc(-c2cc(C(=O)N/N=C/c3sccc3C)c3ccccc3n2)c(OC)c1	?	-8%	3.2µM*	-63*	5µM*
Cc1ccccc1NC(=O)CSc1c(C(C)C)cnc2c1c(=O)n(C)c(=O)n2C	/	-2%	-1%[46.1 µM]	-8	/
COc1cccc(CNCc2ccc(OC)c3ccccc23)c1OC	?	-15%	?	19	?
N#C/C(=C(/O)c1cccc(F)c1)c1nc2ccccc2s1	-14%	-3%	/	-70*	/
CCOC(=O)N1CCN(C(=S)NC(=O)c2c(-c3c(Cl)cccc3Cl)noc2C)CC1	12%	-12%	?	-69*	?
O=S(=O)(CCSc1nc2ccccc2o1)c1nc2ccccc2s1	11µM*	16µM*	?	32	?
Cn1c(=O)[nH]c(=O)c2c1nc(Br)n2Cc1cccc(Br)c1	?	-3%	?	-82*	?
CC(=O)Nc1ccc(NC(=O)C2Cc3c(-c4ccc5c(c4)OCO5)ccnc3O2)cc1 (stereo not given)	/	-19%	/	-14	/
O=C(/C=C/c1ccccn1)c1cc(Cl)cc(Cl)c1O	13µM*	-22%	/	-36	/
O=C(N/N=C/c1ccc(O)c(O)c1O)/C(=C/c1ccc([N+](=O)[O-])cc1)NC(=O)c1ccccc1	6.3µM*	-29%	-13%	23	-24%
N#C/C(=N/Nc1ccc(OC(F)(F)F)cc1)C(N)=S	?	10%	/	-98*	/
COc1ccc2c(c1)C[C@@H](C)O[C@]21C(=O)Nc2ccccc21	/	/	/	/	71%[14.2 µM]
COc1cc2c(C(=O)N3CCN(c4ccccc4C)CC3)c(C)oc2cc1Br	11µM*	?	-3%	-37	-4%
COc1cc(C(C)=O)ccc1OCCCOc1cccc2cccnc12	-12%	-13%	5%[46.1 µM]	43	-9%[46.1 µM]
NC(Cc1ccc(O)c(O)c1)C(=O)O (stereo not given)	/	-28%	/	/	/
SMILES	HCV inh	FMDV inh	LASV entry inh	HCMV antiviral	Marburg entry inh
CCCCN1C(=O)C(CC(=O)NCCCCc2ccccc2)CC(C(=O)N2CCCCCC2)=C1C (stereo not given)	/	0%	/	-14	/
COc1ccc(NC(=O)c2ccccc2)cc1	0.56µM*	51%	/	-18	/
Cc1ccc(C(=O)Nc2cccc(-c3nc(CNC(=O)c4ccc5ccccc5n4)c(C)o3)c2)s1	/	25%	/	/	/
O=C(CSc1ncnc2sc3c(c12)CCC3)N1CCOCC1	?	-17%	-3%	2	3%[46.1 µM]
CC(=O)OCCNc1cc(SCc2ccco2)c2nonc2c1[N+](=O)[O-]	?	32µM*	0%	/	?
Cc1ccc(C)c(N(CC(=O)NC2CCCC2)C(=O)c2cc3cc4cc(C)ccc4nc3s2)c1	22µM*	/	-9%	-16	-20%
CCc1ccc2[nH]c(=O)c(CN(CCN(C)C)C(=O)Nc3ccccc3OC)cc2c1	-6%	-5%	-13%	-13	-24%

Source: PubChem BioAssay
